# In PubChem BioAssay AID624297 (National Center for Advancing Translational Sciences (NCATS), 2012):
# The whole screen tested about 340,000 compounds, of which about 6,200 (1.8%) were called active. Where a call stands in place of a potency, no number is given. Not shown: some 10% with an inconclusive outcome. Calls follow the shape of the dose curve; as a rule, active = well fitted activation curve with a large enough effect; inconclusive = small, poorly fitted or top-dose-only effect; inactive = no such curve, though single readings can be large or run the other way. The full list was thinned out, with actives kept by preference.
# Test: A quantitative high throughput screen for small molecules that induce DNA re-replication in SW480 colon adenocarcinoma cells. Also: nearly all actives have a fitted effect of over 55% in size.
# Settings: Hoechst DNA content imaging, 48 h; series mostly up to 46.1 µM
# Summary of the method: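 Readout is total intensity of Hoechst-stained nuclei, excited at 405 nm and collected at 500-530 nm. Compound treatment lasted 48 hr at 37 C in 5% CO2 before staining.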
# Potency is read from the fitted curve at half-maximal effect.
SMILES,Potency,re-replication activation
COc1ccc(C(=O)N[C@H](C(=O)NCc2ccccc2)C(C)C)cc1,inactive,
C#CCOCCOCCOCCNc1nc(N2CCN(C(=O)C([C@@H](C)O)n3cc([C@@H](N)CCCCN)nn3)CC2)nc(N2CCN(C(=O)[C@H](CCCCN)n3cc(CN)nn3)CC2)n1 (stereo partly drawn),inactive,
Cc1ccc(NC(=O)C2CCC(C(C)(C)C)CC2)cc1S(=O)(=O)N1CCOCC1 (stereo not drawn),14.6 µM (active),
COC(=O)[C@]1(Cc2ccccc2)N[C@H](CN(C)S(=O)(=O)c2ccc(OC(F)(F)F)cc2)[C@@H]2C(=O)N(Cc3ccccc3)C(=O)[C@@H]21,inactive,
COCCN(C(=O)C(C)N1C(=O)c2ccccc2C1=O)c1c(N)n(CC(C)C)c(=O)[nH]c1=O (stereo not drawn),inactive,
O=C(COC(=O)c1c2c(nc3ccccc13)CCCC2)c1ccc(Br)s1,inactive,
Cc1nnc(NC(=O)CSc2nccn2-c2cccc(C)c2C)s1,8.2 µM (active),
CC12CCC(C(=O)N(NC(=O)c3ccccc3O)C1=O)C2(C)C (stereo not drawn),20.6 µM (active),
CC(C)N(C(=O)[C@H]1C[C@H](CC(=O)NC(C)(C)C)C(=O)N2CCc3c([nH]c4ccc(Cl)cc34)[C@]12C)C(C)C,inactive,
NC(=O)c1ncn([C@@H]2O[C@H](CNCc3cnc(N4CCOCC4)s3)[C@@H](O)[C@H]2O)n1,inactive,
CCOc1ccc(-n2c(SCC(=O)OC)nc3sc4c(c3c2=O)CCN(C)C4)cc1,inactive,
O=C(OCC(=O)N1CCN(C(=O)c2ccco2)CC1)c1c(Cl)cccc1Cl,inactive,
CC(=O)c1cc(CN2CCC(C(=O)Nc3cccc(-c4cscn4)c3)CC2)cs1,inactive,
Cc1c(NC(=O)c2cccnc2)c(=O)n(-c2ccccc2)n1C,inactive,
Cc1ccc(C(=O)Nc2ccn(C)n2)cc1,18.4 µM (active),
O=C(NN=Cc1ccc([N+](=O)[O-])cc1)C1CC1,inactive,
Cc1cc([N+](=O)[O-])c(=O)[nH]c1C,inactive,
NC(=O)c1c(NC(=O)c2ccccc2)sc2c1CCCC2,inactive,
CCCC(CNC(=O)COC(=O)C1=NNC(=O)CC1)c1ccc(Cl)cc1Cl (stereo not drawn),inactive,
CC(C)N(C(=O)[C@H]1C[C@H](CC(=O)NCCC2=CCCCC2)C(=O)N2CCc3c([nH]c4cc(CCC(=O)N(C)C)ccc34)[C@]12C)C(C)C,inactive,
COc1ccc(C(=O)c2c3ccc([N+](=O)[O-])cc3[n+]([O-])n2CCCN)cc1,18.4 µM (active),
O=C(N/N=C/c1c[nH]c2ccccc12)c1ccccc1O,inactive,
Cc1cccn2c(=O)c3cc(C(=O)NC4CCCCC4)sc3nc12,inactive,
CCOc1cccc(-n2nnnc2-c2ccc(OC)cc2)c1,13 µM (active),
CCOC(=O)c1sc(NC(=O)CSc2ncccn2)c(C#N)c1C,7.31 µM (active),

SMILES,Potency,re-replication activation
O=C1C2C3C=CC(C3)C2C(=O)N1c1ncc([N+](=O)[O-])s1 (stereo not drawn),inactive,
O=C(COc1cccnc1[N+](=O)[O-])Nc1ccc(Cl)cc1F,inactive,
CC/C(=C(/c1ccccc1)c1ccc(OCC[N+](C)(C)C)cc1)c1ccccc1,inactive,
Nc1ncnc2c1ncn2[C@@H]1O[C@H](CNS(=O)(=O)c2ccc(-c3ccno3)s2)[C@@H](O)[C@H]1O,inactive,
CC1(C)CC(=O)C=C(Nc2ccccc2)C1,inactive,
CCC(C)C1(C2CCCC2)NC(=O)NC1=O (stereo not drawn),inactive,
Cc1cc(C)nc(N/N=C/c2ccc([N+](=O)[O-])o2)n1,inactive,
Cc1cccc(C(=O)NCC(=O)OCC(=O)N2CC3(C)CC2CC(C)(C)C3)c1 (stereo not drawn),inactive,
COc1ccc(C(=O)Nc2cc(S(=O)(=O)N3CCCC3)ccc2Cl)cc1,inactive,
CN1CCN(/N=C/c2ccc(-c3ccc([N+](=O)[O-])cc3)o2)CC1,inactive,
O=C(Nc1ccc(NC(=O)c2ccco2)c(Cl)c1)c1cccc([N+](=O)[O-])c1,0.651 µM (active),
Nc1nc(-c2ccccc2)cc(-c2ccccc2)n1,inactive,
O=C(COC(=O)c1ccc(Br)o1)NC12CC3CC(CC(C3)C1)C2,inactive,
O=C(NN=CC=Cc1ccccc1)C(O)C(O)C(=O)NN=CC=Cc1ccccc1 (stereo not drawn),inactive,
COc1ccccc1NS(=O)(=O)c1ccc(C)c(C(=O)NNC(=O)c2csc(N3CCOCC3)n2)c1,inactive,
COc1cc(/C=C/CNC[C@H]2O[C@@H](n3cnc(C(N)=O)n3)[C@H](O)[C@@H]2O)ccc1O,inactive,
S=C(NCC1COc2ccccc2O1)Nc1ccc(Br)cc1 (stereo not drawn),inactive,
CCOC(=O)c1ccccc1OC(=O)Oc1ccccc1C(=O)OCC,inactive,
Nc1c(C(=O)NCc2ccccc2)sc2nc3c(cc12)C(=O)CCC3,inactive,
CCOC(=O)c1c(C)[nH]c(C)c1S(=O)(=O)N(C)CC(=O)Nc1ccccc1C,inactive,
Cc1ccc(S(=O)(=O)N2CCC(C(=O)N3CCCCCCC3)CC2)cc1,inactive,
CC(=O)Nc1ccc(NC(=O)c2sc3nc4c(c(-c5ccc(C)cc5)c3c2N)CCC4)cc1,20.6 µM (active),
O=C(O)C1C2C=CC(O2)C1C(=O)Nc1ccccn1 (stereo not drawn),inactive,
Cc1cc(NC(=O)C(C)SCC(=O)Nc2cccc(S(=O)(=O)N3CCCCCC3)c2)no1 (stereo not drawn),inactive,
CC1CCN(C2=NC(=O)/C(=C/c3ccc(O)cc3)S2)CC1,inactive,

SMILES,Potency,re-replication activation
CC1CCCCC12NC(=O)N(CC(=O)OCc1c(F)cccc1Cl)C2=O (stereo not drawn),inactive,
O=[N+]([O-])c1ccc(C=NN=Cc2ccc([N+](=O)[O-])cc2)cc1,inactive,
CC1CCCCC1NC(=O)Cn1cnc2c1c(=O)n(C)c(=O)n2C (stereo not drawn),inactive,
C=CCSc1nc(Cc2ccc(Cl)cc2)nc2ccccc12,inactive,
CC(C)Cc1nnc(N)s1,inactive,
COCCN(C(=O)CSCc1ccc(C)cc1)c1c(N)n(CC(C)C)c(=O)[nH]c1=O,inactive,
Oc1ccccc1C=NC1CCCCC1N=Cc1ccccc1O (stereo not drawn),inactive,
CCN(CC)C(=O)c1sc2nc(-c3ccccc3)ccc2c1N,20.6 µM (active),
Cc1nnc2n1N=C(c1ccccc1)CS2,inactive,
COc1ccccc1-n1c(CNC(=O)c2ccccc2)nnc1SCC(=O)Nc1nnc(C)s1,inactive,
CC(=O)CSc1nc(CCc2ccccc2)c(C#N)c(=O)[nH]1,,4.33% [at 1.84 µM] (inactive)
Cc1cc(N2CCCC2)ccc1NC(=O)COc1ccc(Cl)cc1,inactive,
Cc1cccc(Nc2nc3c(S(=O)(=O)c4ccccc4)nnn3c3ccccc23)c1C,inactive,
Cc1cc(C(=O)OCC(=O)NCc2ccco2)c(C)n1-c1ccccc1,7.31 µM (active),
CC(=O)N1CCc2ccc(N)cc21,inactive,
Cc1ccc(S(=O)(=O)c2cc3c(=O)n4cccc(C)c4nc3n(CCc3ccccc3)c2=N)cc1C,inactive,
O=C(NN=Cc1ccc(N2CCOCC2)cc1)c1cc2ccccc2cc1O,inactive,
O=C(COC(=O)c1ccncc1)Nc1ccc2c(c1)OCO2,inactive,
Cc1cc(C(=O)Nc2ccccc2N2CCOCC2)c2ccccc2n1,inactive,
O=C(O)c1ccc(Cn2cnc3c(=S)nc[nH]c32)cc1,inactive,
Cc1cc(C)nc(Nc2cc([N+](=O)[O-])ccc2C)n1,inactive,
CC(=O)Nc1ccc(Nc2c3ccccc3nc3ccccc23)cc1,18.4 µM (active),
Cn1c(=O)[nH]c2c(c(C(=O)O)nn2C)c1=O,inactive,
Cc1ccn(CC(=O)N2N=C(C(F)F)CC2(O)C(F)F)n1 (stereo not drawn),0.517 µM (active),
COc1cc(C(=O)NC2CCN(Cc3ccccc3)CC2)cc(Cl)c1OC(C)C,18.4 µM (active),

SMILES,Potency,re-replication activation
C[C@H](CO)N1C[C@H](C)[C@H](CN(C)CC2CC2)Oc2ccc(NC(=O)CCN3CCOCC3)cc2C1=O,inactive,
O=C(COC(=O)c1ccccc1O)NCc1ccco1,inactive,
CCCC1=Nc2cc(C(=O)NCc3ccco3)ccc2Sc2ccccc21,5.17 µM (active),
CCCCSc1nc2ccccc2[nH]1,inactive,
COc1cccc2c1C(=O)c1c(O)c3c(c(O)c1C2=O)CC(O)(C(C)=NNC(=O)c1ccc(Cl)c(Cl)c1)CC3OC1CC(N)C(O)C(C)O1 (stereo not drawn),inactive,
CN1CN(C)c2ccc([N+](=O)[O-])c3cccc1c23,inactive,
CC1CCCCC1NC(=O)/C(C#N)=C/C=C/c1ccccc1[N+](=O)[O-] (stereo not drawn),6.51 µM (active),
O=C(Nc1c[nH]c(=O)[nH]c1=O)OCc1ccccc1,inactive,
CCN1CCN(CCNC(=O)c2ccc(/C=C3/Sc4ccccc4N(Cc4cccc(C)c4)C3=O)cc2)CC1,20.6 µM (active),
CC(Nc1ccc([N+](=O)[O-])cc1[N+](=O)[O-])c1ccccc1 (stereo not drawn),inactive,
CC[C@]1(C(=O)OC)[C@H]2C(=O)N(Cc3ccccc3)C(=O)[C@H]2[C@H]2CN=C(SCc3ccc(Cl)cc3)N21,inactive,
Cc1ccc2[nH]c(=O)c(CC(=O)O)c(-c3ccccc3)c2c1,inactive,
Oc1ccc(N=Cc2sc3ccccc3c2Cl)cc1,9.2 µM (active),
COc1ccc(CC(=O)NC(C)c2ccc(Cl)c(Cl)c2)cc1S(=O)(=O)N1CCOCC1 (stereo not drawn),inactive,
Cc1ccccc1-c1nc(C#N)c(NCc2ccco2)o1,inactive,
C/C=C/c1ccc(OCC(=O)NNC(=O)CN(C)S(=O)(=O)c2ccc(C)cc2)c(OC)c1,inactive,
NCCN1CCN2C(=O)CN(C(=O)c3ccccc3)CC12 (stereo not drawn),inactive,
O=C(NCCN1CCOCC1)c1ccc2c(c1)ncn2C1CCCC1,inactive,
Cc1ccc(N(C(=O)c2snc(C(N)=O)c2N)C(C(=O)NCC2CCCO2)c2c[nH]c3ccccc23)cc1 (stereo not drawn),inactive,
Cc1noc(C)c1NC(=O)Nc1cccc2c1O[C@H](CN(C)C(=O)Nc1ccccc1)[C@@H](C)CN([C@H](C)CO)C2=O,inactive,
CN(C)c1ccc(Nc2c3c4c(cccc4n(C)c2=O)C(=O)c2ccccc2-3)cc1,7.31 µM (active),
N=C1c2ccccc2-c2ccccc21,inactive,
Cc1ccc(S(=O)(=O)N2CCN(C(=O)c3cc(S(=O)(=O)N4CCOCC4)ccc3F)CC2)cc1,inactive,
